According to PubChem BioAssay (Tox21):
“And” between values parts separate entries of the source, which are not always exact repeats. Identical values can stand only once. Records with an inconclusive call do not appear. Some compounds were tested as several samples or in several runs, with calls that do not always agree. The source made the active and inactive calls. Unless noted, calls come from the whole dose curve; as a rule, active = well fitted curve in the direction sought with a large enough effect in the repeat runs; inconclusive = weak or mixed curves; inactive = no such curve, though single readings can be large; an effect the other way counts as inactive or inconclusive.

Legend:
[1] = A CellTox Green Cytotoxicity Assay to monitor cytotoxicity in HEK293 cells - 32 hour (AID 1224881); note: nearly all actives have a fitted effect of over 40% in size; note: potency is the fitted concentration of half-maximal effect
How it was run: (§1)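 Homogeneous no-lysis format: HEK293 cell suspension mixed with CellTox Green reagent, seeded, incubated 5 h at 37 C/5% CO2, then dosed by pintool with compound in DMSO.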

[2] = A CellTox Green Cytotoxicity Assay to monitor cytotoxicity in HepG2 cells - 0 hour (AID 1224882); note: nearly all actives have a fitted effect of over 35% in size
How it was run: (§2)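 Fluorescent DNA-binding dye, 600 HepG2 cells/well, 5 h preincubation then compound in DMSO; same plates read at 0–40 h, 37 C.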

[3] = A CellTox Green Cytotoxicity Assay to monitor cytotoxicity in HepG2 cells - 32 hour (AID 1224883); note: nearly all actives have a fitted effect of over 50% in size; note: potency is the fitted concentration of half-maximal effect
How it was run: as §2

[4] = A CellTox Green Cytotoxicity Assay to monitor cytotoxicity in HEK293 cells - 8 hour (AID 1224884); note: nearly all actives have a fitted effect of over 35% in size
How it was run: as §1

[5] = qHTS RealTime-Glo MT Cell Viability Assay in HepG2 cells - 16 hour (AID 1224885); note: nearly all actives have a fitted effect of over 50% in size
How it was run: (§3)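 qHTS, HepG2, 600 cells/well, RealTime-Glo (NanoLuc + prosubstrate) added with cells; 5 h preincubation; DMSO compound addition; 37 C; luminescence at 0/8/16/24/32/40 h.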

[6] = qHTS RealTime-Glo MT Cell Viability Assay in HEK293 cells - 24 hour (AID 1224886); note: top concentration of the series differs between compounds; nearly all actives have a fitted effect of over 50% in size
How it was run: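 Assay medium contained NanoLuc luciferase plus cell-permeant prosubstrate, added with HEK293 cells at 600 cells/well. After 5 h at 37 C/5% CO2 compounds were added; plates stayed at 37 C for 40 h with serial luminescence reads.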

[7] = qHTS RealTime-Glo MT Cell Viability Assay in HEK293 cells - 8 hour (AID 1224887); note: top concentration of the series differs between compounds; nearly all actives have a fitted effect of over 50% in size
How it was run: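 Measured as luminescence from the same continuously cultured HEK293 wells at successive time points (0, 8, 16, 24, 32, 40 h) after compound addition. Reagent present from seeding; dosing at 5 h; incubation 37 C.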

[8] = qHTS RealTime-Glo MT Cell Viability Assay in HepG2 cells - 0 hour (AID 1224889); note: nearly all actives have a fitted effect of over 50% in size; note: potency is the fitted concentration of half-maximal effect
How it was run: as §3

[9] = A CellTox Green Cytotoxicity Assay to monitor cytotoxicity in HepG2 cells - 8 hour (AID 1224890); note: nearly all actives have a fitted effect of over 45% in size
How it was run: as §2

[10] = qHTS assay to identify small molecule antagonists of the estrogen receptor alpha (ER-alpha) signaling pathway using the BG1 cell line in the presence of 0.1 nM 17-beta-estradiol - cell viability counter screen (AID 1259241); note: nearly all actives have a fitted effect of over 40% in size
How it was run: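 VM7Luc4E2 cells (endogenous ER-alpha, 4×ERE-luciferase), hormone-starved 5 days in charcoal-stripped FBS, were treated with compounds plus 0.1 nM 17beta-estradiol for 22 hr at 37C; viability read in same wells as CellTiter-Fluor live-cell protease fluorescence.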

[11] = qHTS assay to identify small molecule antagonists of the androgen receptor (AR) signaling pathway using the MDA cell line in the presence of 0.5 nM R1881 - cell viability counter screen (AID 1259242); note: nearly all actives have a fitted effect of over 45% in size; note: potency is the fitted concentration of half-maximal effect
How it was run: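 Human breast carcinoma MDA-kb2 cells, cultured without CO2, receive compounds alongside 0.5 nM (final) R1881 agonist. After 16 hr at 37C, viability is taken as live-cell protease signal.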

[12] = biological target: Estrogen receptor (Homo sapiens) (UniProt P03372); assay: qHTS assay to identify small molecule antagonists of the estrogen receptor alpha (ER-alpha) signaling pathway using the BG1 cell line in the presence of 0.1 nM 17-beta-estradiol (AID 1259244); note: nearly all actives have a fitted effect of over 50% in size
Estrogen receptor (Homo sapiens), sequence (P03372 whole entry, looked up): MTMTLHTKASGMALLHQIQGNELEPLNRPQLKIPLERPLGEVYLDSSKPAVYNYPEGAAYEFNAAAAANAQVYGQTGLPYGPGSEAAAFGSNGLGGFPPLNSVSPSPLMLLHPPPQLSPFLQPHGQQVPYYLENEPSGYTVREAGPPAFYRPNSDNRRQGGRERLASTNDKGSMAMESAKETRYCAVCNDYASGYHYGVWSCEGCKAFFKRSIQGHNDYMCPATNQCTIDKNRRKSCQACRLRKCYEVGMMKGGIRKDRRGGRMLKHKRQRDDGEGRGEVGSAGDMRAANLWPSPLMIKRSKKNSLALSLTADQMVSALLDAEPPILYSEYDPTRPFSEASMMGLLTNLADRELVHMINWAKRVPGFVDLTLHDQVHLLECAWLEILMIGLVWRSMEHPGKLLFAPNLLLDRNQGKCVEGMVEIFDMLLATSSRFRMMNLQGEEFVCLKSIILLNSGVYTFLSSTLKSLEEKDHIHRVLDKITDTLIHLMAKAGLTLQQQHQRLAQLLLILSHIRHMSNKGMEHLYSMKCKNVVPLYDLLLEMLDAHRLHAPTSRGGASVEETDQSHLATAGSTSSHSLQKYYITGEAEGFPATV
How it was run: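 Seeding of stripped-serum-adapted VM7Luc4E2 cells, 24 h attachment, compound transfer, then 0.1 nM final 17beta-estradiol; after 22 h incubation, ONE-Glo reagent and luminescence reading.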

[13] = qHTS assay to identify small molecule phospholipidosis (PLD) inducers (AID 1259344; active = well fitted curve in the direction sought with a large enough effect; an effect the other way counts as inactive or inconclusive)
How it was run: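 After 4 h attachment on collagen I, HepG2 cells were dosed with compound alongside LipidTOX Red, kept 24 h at 37 C, fixed, and imaged for lamellar phospholipid pits.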

[14] = qHTS assay to identify small molecule HDAC inhibitors (AID 1259364); note: potency is the fitted concentration of half-maximal effect;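 note: wild-type HCT-116 cells with endogenous class I/II HDAC activity; nearly all actives have a fitted effect of over 45% in size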; for activity change, negative = inhibition: top concentration of the series differs between compounds
How it was run: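 After a 2 hr compound incubation (37C, 5% CO2), HCT-116 cells seeded at 1,500/well the day before received HDAC-Glo reagent; signal read as luminescence after 30 min at room temperature.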

[15] = qHTS assay to identify small molecule HDAC inhibitors - cell viability counter screen (AID 1259365)
How it was run: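 Wild-type HCT-116 cells were seeded at 1,500 per well, incubated overnight at 37 C, then exposed to compounds in DMSO for 2hr. Viability was read by CellTiter-Glo luminescence after 30min at room temperature.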

[16] = qHTS assay to identify small molecule agonists of the sonic hedgehog signaling (Shh) pathway - cell viability counter screen (AID 1259366); note: nearly all actives have a fitted effect of over 50% in size; note: potency is the fitted concentration of half-maximal effect
How it was run: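 NIH/3T3-derived 3T3 Gli1-Luc cells (stable Gli1-responsive firefly luciferase reporter) were seeded, rested 4 hr at 37 C/5% CO2, then exposed to compounds in DMSO for 24 hr; viability was read by CellTiter-Fluor fluorescence in the same wells.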

[17] = qHTS assay to identify small molecule antagonists of the sonic hedgehog signaling (Shh) pathway - cell viability counter screen (AID 1259367); note: nearly all actives have a fitted effect of over 55% in size; note: potency is the fitted concentration of half-maximal effect
How it was run: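 Conditioned medium drove Shh signaling in 3T3 Gli1-Luc cells exposed to compounds at 37C and 5% CO2. Viability was determined from CellTiter-Fluor fluorescence, with reagent incubated 1 hr after 23 hr of treatment.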

[18] = qHTS assay to identify small molecule agonists of the sonic hedgehog signaling (Shh) pathway (AID 1259368; calls by dose curve; note: series mostly up to about 92 µM; nearly all actives have a fitted effect of over 15% in size)
How it was run: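 Stable NIH/3T3 Gli1-Luc reporter clone; 24 hr cpd exposure after a 4 hr settling period; luminescence endpoint.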

[19] = A CellTox Green Cytotoxicity Assay to monitor cytotoxicity in HEK293 cells - 16 hour (AID 1224888); note: nearly all actives have a fitted effect of over 35% in size
How it was run: as §1

[20] = biological target: Androgen receptor (Homo sapiens) (UniProt P10275); assay: qHTS assay to identify small molecule antagonists of the androgen receptor (AR) signaling pathway using the MDA cell line in the presence of 0.5 nM R1881 (AID 1259243); note: nearly all actives have a fitted effect of over 50% in size; note: potency is the fitted concentration of half-maximal effect
Androgen receptor (Homo sapiens), sequence (P10275 whole entry, looked up): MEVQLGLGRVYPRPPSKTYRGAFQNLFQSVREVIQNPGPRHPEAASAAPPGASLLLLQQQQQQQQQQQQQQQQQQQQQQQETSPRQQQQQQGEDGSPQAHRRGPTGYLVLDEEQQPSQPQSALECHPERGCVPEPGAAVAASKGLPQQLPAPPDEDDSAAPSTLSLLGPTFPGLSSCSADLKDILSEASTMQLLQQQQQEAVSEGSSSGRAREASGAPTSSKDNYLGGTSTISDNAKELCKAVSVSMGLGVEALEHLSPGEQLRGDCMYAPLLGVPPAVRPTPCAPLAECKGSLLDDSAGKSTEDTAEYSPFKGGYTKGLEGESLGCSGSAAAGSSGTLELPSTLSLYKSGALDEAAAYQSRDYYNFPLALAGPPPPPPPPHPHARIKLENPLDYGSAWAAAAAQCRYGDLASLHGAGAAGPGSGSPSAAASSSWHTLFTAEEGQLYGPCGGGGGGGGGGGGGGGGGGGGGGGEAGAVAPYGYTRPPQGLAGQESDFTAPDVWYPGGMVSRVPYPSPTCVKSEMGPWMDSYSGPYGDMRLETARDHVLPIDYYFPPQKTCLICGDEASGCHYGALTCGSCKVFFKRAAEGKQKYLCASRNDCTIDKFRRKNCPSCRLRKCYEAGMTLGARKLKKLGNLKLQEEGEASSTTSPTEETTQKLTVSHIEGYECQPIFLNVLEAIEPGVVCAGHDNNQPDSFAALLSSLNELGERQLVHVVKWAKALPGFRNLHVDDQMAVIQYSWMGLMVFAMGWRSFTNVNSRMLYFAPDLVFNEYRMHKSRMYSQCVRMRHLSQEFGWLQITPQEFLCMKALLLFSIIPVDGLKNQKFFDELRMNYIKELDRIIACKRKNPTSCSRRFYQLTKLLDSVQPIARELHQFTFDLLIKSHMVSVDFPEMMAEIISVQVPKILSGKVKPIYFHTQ
How it was run: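 Cells: MDA-kb2 (MMTV-luc). Stimulus: 0.5 nM R1881. Time: 16 hr, 37C, no CO2. Detection: ONE-Glo luminescence after 30 min at RT.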
% is set by controls: 0 for no effect and ±100 for the full control effect.

CNC[C@H](O)c1ccc(O)c(O)c1
inactive: Potency [1] | Potency [2] | Potency [3] | Potency [4] | Potency [5] | Potency [6] | Potency [7] | Potency [8] | Potency [9] | Potency [10] | Potency [11] | Potency [12] | Potency [13] | Potency [14] | outcome [15] | Potency [16] | viability change, negative = cytotoxic [17] -0.782% [at 19 µM] | Potency [18]

CC(=O)Nc1ccc2c(c1)Cc1cc(NC(C)=O)ccc1-2
inactive: Potency [1] | Potency [2] | Potency [3] | Potency [4] | Potency [5] | Potency [6] | Potency [7] | Potency [19] | Potency [8] | Potency [9] | Potency [10] | Potency [11] | Potency [12] | Potency [14] | outcome [15] | Potency [16] | Potency [17] | Potency [18]

O=C(O)CCCCCCCCCCCC(=O)O
inactive: Potency [1] | Potency [2] | Potency [3] | Potency [4] | Potency [5] | Potency [6] | Potency [7] | Potency [19] | Potency [8] | Potency [9] | Potency [10] | Potency [11] | outcome [15] | Potency [16] | Potency [17] | Potency [18]
active: Potency [14] 30.1 µM and 27.3 µM

O=[Se](O)O
active: Potency [1] 39 µM | Potency [3] 24.6 µM | Potency [11] 13.7 µM
inactive: cytotoxicity increase [1] -8.61% [at 15.8 µM] | Potency [2] | cytotoxicity increase [3] 9.15% [at 15.8 µM] | Potency [4] | Potency [5] | activity change, negative = cytotoxicity [6] -26.2% [at 15.8 µM] | Potency [7] | Potency [19] | Potency [8] | Potency [9] | Potency [10] | viability change, negative = cytotoxic [11] -4.23% [at 19 µM] | activity change, negative = inhibition [12] -20.4% [at 19 µM] | Potency [14] | outcome [15] | Potency [16] | Potency [17] | Potency [18]

C[C@]12C=CC(=O)C=C1CC[C@H]1[C@@H]3C[C@@H](O)[C@](O)(C(=O)CO)[C@@]3(C)C[C@H](O)[C@@]12F
inactive: Potency [1] | Potency [2] | Potency [3] | Potency [4] | Potency [5] | Potency [6] | Potency [7] | Potency [19] | Potency [9] | Potency [10] | Potency [11] | Potency [12] | Potency [13] | Potency [14] | outcome [15] | Potency [16] | Potency [17] | Potency [18]
active: Potency [8] 21.9 µM

CCCCCC=O
inactive: Potency [1] | Potency [2] | Potency [3] | Potency [4] | Potency [5] | Potency [6] | Potency [7] | Potency [19] | Potency [8] | Potency [9] | Potency [10] | Potency [11] | Potency [12] | Potency [14] | outcome [15] | Potency [16] | Potency [17]

COC(=O)CC(=O)OC
inactive: Potency [1] | Potency [2] | Potency [3] | Potency [4] | Potency [5] | Potency [6] | Potency [7] | Potency [19] | Potency [8] | Potency [9] | Potency [10] | Potency [11] | Potency [12] | Potency [14] | outcome [15] | Potency [16] | Potency [17] | Potency [18]

Oc1c(Cl)ccc(Cl)c1Cl
inactive: Potency [1] | Potency [2] | Potency [3] | Potency [4] | Potency [5] | Potency [6] | Potency [7] | Potency [19] | Potency [8] | Potency [9] | Potency [10] | Potency [11] | Potency [12] | Potency [14] | outcome [15] | Potency [16] | Potency [17] | Potency [18]

COC(=O)c1ccc(C)cc1
inactive: Potency [1] | Potency [2] | Potency [3] | Potency [4] | Potency [5] | Potency [6] | Potency [7] | Potency [19] | Potency [8] | Potency [9] | Potency [10] | Potency [11] | Potency [12] | Potency [14] | outcome [15] | Potency [16] | Potency [17]

c1ccc2ncccc2c1
inactive: Potency [1] | Potency [2] | Potency [3] | Potency [4] | Potency [5] | Potency [6] | Potency [7] | Potency [19] | Potency [8] | Potency [9] | Potency [10] | Potency [11] | Potency [12] | Potency [14] | outcome [15] | Potency [16] | Potency [17] | Potency [18]

CCCCCCCCCCCCO
inactive: Potency [1] | Potency [2] | Potency [3] | Potency [4] | Potency [5] | Potency [6] | Potency [7] | Potency [19] | Potency [8] | Potency [9] | Potency [10] | Potency [11] | Potency [12] | Potency [14] | outcome [15] | Potency [16] | Potency [17] | Potency [18]

O=Cc1ccccc1C=O
61.1 µM (active) and inactive: Potency [16]
21.9 µM (active) and inactive: Potency [3]
54.5 µM (active) and inactive: Potency [20] | Potency [17]
inactive: Potency [1] | Potency [2] | Potency [4] | Potency [5] | Potency [6] | Potency [7] | Potency [8] | Potency [9] | Potency [10] | Potency [11] | Potency [12] | Potency [13] | Potency [14] | outcome [15] | Potency [18]

c1ccc2c(c1)ccc1ncccc12
inactive: Potency [1] | Potency [2] | Potency [3] | Potency [4] | Potency [5] | Potency [6] | Potency [7] | Potency [19] | Potency [8] | Potency [9] | Potency [10] | Potency [11] | Potency [12] | Potency [14] | outcome [15] | Potency [16] | Potency [17]
active: Potency [20] 3.83 µM and 5.45 µM
